# Measurements: PubChem BioAssay AID2315 (National Center for Advancing Translational Sciences (NCATS), 2010)
# Among all 290,000 compounds or so, about 27,000 (9.3%) were called active. The sample holds actives, similar compounds and a random draw of the others, so the mix is not that of the screen. Unmarked numbers belong to inactive results. Rule as the data show it: active = inhibition mostly above about 28% (no sharp cut-off); inactive = mostly below about 43%.
# Test: A qHTS for Small Molecule Inhibitors of Shiga Toxin; also: 0% is about no effect
# Settings: Vero cells, Shiga toxin protein synthesis inhibition reporter; at 38.7 µM, stronger effect = higher value
row,SMILES,inhibition
1,O=C(N/N=C/c1cc([N+](=O)[O-])ccc1O)/C(=C\c1cccs1)NC(=O)c1ccccc1,-4.29%
2,CC(=O)Oc1cc2c(C(=O)NCCN3CCOCC3)c(C)oc2c2ccccc12,44.7% (active)
3,CCOc1ccc2[nH]c(=O)c(CN(CCCO)S(=O)(=O)c3ccc(F)cc3)cc2c1,-6.85%
4,COc1ccc(Cc2nnc(SCC(=O)Nc3ccc(C)c(C)c3)o2)cc1OC,-3.66%
5,COc1ccccc1-c1noc(CSc2nc(C)cc(=O)[nH]2)n1,-3.44%
6,O=C(Nc1nc(-c2ccncc2)cs1)C1COc2ccccc2O1 (stereo not drawn),-4.34%
7,Cc1cc2occ(CC(=O)NNC(=O)c3ccccc3F)c2cc1C,18%
8,CN(C)CCN(Cc1ccccc1)S(=O)(=O)c1csc(C(N)=O)c1,-1.58%
9,C=C(C)CNC(=S)Nc1ccc(S(=O)(=O)Nc2cnc3ccccc3n2)cc1,6.75%
10,CC(=O)N1CCOc2ccc(S(=O)(=O)N3CCN(c4cccc(C(F)(F)F)c4)CC3)cc21,-3.75%
11,O=C(NCCCNc1ccc([N+](=O)[O-])cc1Cl)c1ccccc1F,-2.91%
12,O=C(CCc1ccccc1)Nc1ccnn1C1CCN(Cc2ccc(OCCO)cc2)CC1,27.8%
13,N#Cc1ccc(N2Cc3ccccc3/C2=N/C(=O)Nc2ccc(Cl)cc2)cc1,24.7%
14,O=C(Nc1ccc(-c2nnc(-c3ccccc3)o2)cc1)C1CCCO1 (stereo not drawn),93.5% (active)
15,COc1ccc(-c2nnc(SCc3cccnc3)o2)cc1,48.5% (active)
16,CCOC(=O)Cc1csc(NC(=O)C(C)(C)C)n1,86.2% (active)
17,CC(C)c1ccc(S(=O)(=O)NC2CCCC2)cc1,-8.49%
18,Cc1ccc(NC(=S)NCc2ccccc2Cl)c(C)c1,-19.8%
19,Cc1ccc(CC2CC(=O)N(c3ccc4c(c3)OCCO4)C2=O)cc1 (stereo not drawn),51.2%
20,CC(=O)Nc1ccc(S(=O)(=O)N2CCC(C(=O)NC3CC3)CC2)cc1,-3.15%
21,Brc1c(CSc2nncc3ccccc23)nc2ccccn12,44.5% (active)
22,O=C(NCCCn1ccnc1)c1cc(-c2ccccc2)on1,146% (active)
23,COc1ccc(Nc2ccc([N+](=O)[O-])cn2)cn1,25.8%
24,COC(=O)C(C)n1cnc2c(nnn2-c2ccc(F)cc2)c1=O (stereo not drawn),8.93%
25,O=C(CN1CCN(Cc2ccccc2)CC1)Nc1ccc(F)c(F)c1,14.5%

row,SMILES,inhibition
1,COCC(C)n1c(C)cc(C(=O)COc2ccc(C)nc2[N+](=O)[O-])c1C (stereo not drawn),27%
2,CCn1c(=N)c(C(=O)NCCCOC)cc2c(=O)n3cccc(C)c3nc21,-7.15%
3,CCC1C(=O)c2ccccc2N(C)C1=O (stereo not drawn),-0.747%
4,CCCn1c2ccccc2c2cnn(CC(=O)NCCCN3CCCCC3CC)c(=O)c21 (stereo not drawn),-4.97%
5,O=C(NCCCN1CCOCC1)c1cc2c(s1)CCC2,33%
6,C=CCOc1cccc(C2NC(=O)c3ccccc3O2)c1 (stereo not drawn),5.66%
7,CCc1ccc(NC(=O)Cn2ncn3c(cc4ccccc43)c2=O)cc1,5.27%
8,COc1ccc(Cn2c(=S)[nH]c3cc(C(=O)N4CCCCC4)ccc3c2=O)cc1,-3.58%
9,CCCc1nnc(NC(=O)c2cc(OC)cc(OC)c2)s1,34.6%
10,Cc1c(CC(=O)NCC(=O)NCC(=O)O)c(=O)oc2cc3oc4c(c3cc12)CCCC4,2.91%
11,Cc1cc(OCc2ccc(C(=O)Nc3ccc(C(=O)O)cc3)o2)ccc1Cl,2.97%
12,COC(=O)c1ccc(CN2C(=O)NC(c3ccccc3)(c3ccccc3)C2=O)o1,21.7%
13,Cc1cccc(NC(=O)c2ccc3c(=O)n(CC4CCCO4)c(=S)[nH]c3c2)c1 (stereo not drawn),-1%
14,CCOC(OCC)OCC,11.5%
15,COc1ccc(-c2nn(-c3ccccc3)cc2C(=O)Nc2nc(CC(C)=O)ns2)cc1,-2.47%
16,CN1CCN(C(=O)c2cnn(-c3ccccc3)c2NC(=O)c2ccc([N+](=O)[O-])cc2)CC1,-12.4%
17,CCOc1ccc(OCc2ccc(C(=O)Nc3cccc(C)n3)o2)cc1,42% (active)
18,C/C(=N\NC(=O)c1cccc(N2CCCC2=O)c1)c1ccc(N)cc1,38.9%
19,NC(=O)c1ccc(Nc2ccc3c(c2)CCC3)c([N+](=O)[O-])c1,9.03%
20,O=C(N=C1SC2CS(=O)(=O)CC2N1c1cc(Cl)ccc1Cl)C1CC1 (stereo not drawn),-4.57%
21,N/C(=N\OC(=O)c1cc(-c2ccccc2)nc2ccccc12)c1ccncc1,15.3%
22,COc1ccccc1CNS(=O)(=O)c1ccc(C)cc1,11.5%
23,COc1ccc(/C=C/C(=O)Nc2ccc(C34CC5CC(CC(O)(C5)C3)C4)cc2)cc1OC,90.8% (active)
24,O=C(Cn1ncc2c3ccccc3n(Cc3ccccc3)c2c1=O)NCCCN1CCOCC1,10.5%
25,Cc1cccc[n+]1CC(=O)c1ccccc1,5.04%

row,SMILES,inhibition
1,COc1cc(C(=O)NCc2cc3cc(Cl)ccc3n2C)cc(OC)c1OC,-6.37%
2,COc1ccc(C(C(O)C(=O)c2c[nH]c3ccccc23)N2CCN(c3ccccc3)CC2)cc1 (stereo not drawn),-5.67%
3,Cc1cccc(OCC(=O)NCC(=O)N/N=C/c2ccc(N(C)C)cc2)c1,-12.5%
4,CCC(=O)Nc1ccc(C(=O)Nc2cc(C)on2)cc1,37.1%
5,COc1ccc(/C=C(/NC(=O)c2ccc(C)cc2)c2nc3ccccc3[nH]2)cc1OC,-2.72%
6,COC(=O)c1cc(NC(=O)c2cc(C(C)(C)C)nn2Cc2cccc(C)c2)ccc1N1CCOCC1,-6.65%
7,CCOC(=O)c1cn(Cc2cccc(C)c2)nn1,1.57%
8,Cc1ccc(-c2nc(CS(=O)(=O)CC(=O)NCc3ccc4c(c3)OCO4)c(C)o2)cc1,-3.19%
9,Cc1ccc(-c2cn3cc([N+](=O)[O-])ccc3n2)cc1,190% (active)
10,CC(C)Nc1nnc(SCC(=O)/C=C2\N(C)c3ccccc3C2(C)C)s1,13.3%
11,CC(OC(=O)c1ccc2ccccc2n1)C(=O)c1ccccc1 (stereo not drawn),86.7% (active)
12,O=C1N=C(N2CCOCC2)S/C1=C\C=C/c1ccccc1,66.1% (active)
13,CCc1cccc(C)c1NS(=O)(=O)c1cc(Br)cnc1N,-8.52%
14,CN(C(=O)C1CCOC1)c1nnc(-c2cccnc2)s1 (stereo not drawn),22% (active)
15,CCOC(=O)C1CCCN(CCSc2ccc(C)cc2)C1 (stereo not drawn),30%
16,O=C(NC1CCN(S(=O)(=O)c2ccc(F)cc2)CC1)c1ccccc1,-7.58%
17,CCOC(=O)c1c(NC(=O)c2ccc(S(=O)(=O)N(C)CC3CCCO3)cc2)sc2c1CC(C)(C)NC2(C)C (stereo not drawn),-9.62%
18,COc1cccc(C(=O)NNC(=O)c2ccccc2Br)c1,-5.95%
19,Cc1nonc1C(=O)N/N=C/c1ccc(O)cc1,72.1% (active)
20,Nc1cc(N)nc(SCc2ccc(Cl)cc2)n1,17.1%
21,C/C(=N/NC(=S)Nc1ccccc1)c1ccc2c(c1)OCO2,67.4%
22,COc1cccc(C(=O)Nc2nnc(S(=O)(=O)N3CCOCC3)s2)c1,7.84%
23,O=C(Nc1cccc([N+](=O)[O-])c1)Nc1ccc(Cl)cn1,0.898%
24,C=CCNc1nc(C)nc(OC)n1,-12.3%
25,O=C(NCc1ccco1)c1ccc([N+](=O)[O-])cc1Cl,-6.09%

row,SMILES,inhibition
1,CC(C)n1c(O)c(N=Nc2ccccn2)c2ccccc21,11.1%
2,CC(C)(C)NC(=O)CSC(=Nc1ccccc1F)NC#N,33.9% (active)
3,Cc1ccc(Cc2nc(-c3cccc(C)c3)no2)cc1,48.1% (active)
4,COc1ccccc1N1CCN(c2ccc([N+](=O)[O-])nc2)CC1,34.5%
5,CCOc1ccc(CCNC(=O)Nc2ccccc2)cc1OCC,7.13%
6,CC1C/C(=N/NC(=O)c2cccs2)CC(C)(C)C1 (stereo not drawn),84.1% (active)
7,CC(C)Cc1nnc(NC(=O)CCc2ccccc2)s1,7.6%
8,Cc1nc(N)nc(SCc2ccc([N+](=O)[O-])cc2)c1N,-4.97%
9,Cc1ccc(-n2nc3cc(Cl)c(NC(=O)c4ccco4)cc3n2)cc1,75.3% (active)
10,O=C(Nc1ccccc1F)c1ccccc1-c1ccccc1,7.36%
11,COC(=O)c1ccccc1NC(=S)NC(=O)c1ccccc1F,-1.7%
12,COc1cccc(/C=N/Nc2cc(C)nc(-c3ccccc3O)n2)c1O,38.3% (active)
13,Fc1cc(F)c2nc(Nc3nc4c(F)cccc4s3)sc2c1,28.3%
14,CCn1c(SCc2ccccc2)nc2cc(OC)c(OC)cc2c1=O,-6.05%
15,COc1ccccc1CSc1ncc(-c2ccc([N+](=O)[O-])cc2)[nH]1,54.5% (active)
16,Cc1cccc(CN2CCC(CNC(=O)Nc3ccc(F)c(Cl)c3)CC2)c1,-4.78%
17,CCOC(=O)N1CCN(C(=O)C(=O)Nc2sc3c(c2C#N)CC(C)(C)OC3)CC1,-6.06%
18,S=C1NC(c2ccccc2)=NCN1c1ccc(Br)cc1,29.2%
19,CC(C)(C)NCc1cc(Br)ccc1OC1CCCC1,-3.59%
20,O=C(O)c1ccc(N/N=C/c2ccc3ncccc3c2)cc1,45.9% (active)
21,CCC(C)N1C(=O)S/C(=C/c2ccc(Sc3nc4ccccc4[nH]3)o2)C1=O (stereo not drawn),11.8%
22,C=CCc1c(C)nc2cc(-c3ccccc3)[nH]n2c1=O,45.5% (active)
23,O=C(CN1C(=O)CSC1=O)N1CCCC(Nc2ccc(F)cc2)C1 (stereo not drawn),0.485%
